In PubChem BioAssay AID1903 (Southern Research Specialized Biocontainment Screening …, 2009) one finds inhibition data, which are given here for 92 compounds.

By inhibition is commonly meant the relative decrease from the control value, in per cent.

Where “and” joins values, the source holds several entries; their conditions need not be identical. Identical values can stand only once. Screen size: about 310,000 compounds; about 1,200 (0.39%) were called active. How the calls were made is not given here. Not all results are given here. Potency and affinity values are given separately.

Large T antigen (Simian virus 40), sequence (P03070 whole entry, looked up): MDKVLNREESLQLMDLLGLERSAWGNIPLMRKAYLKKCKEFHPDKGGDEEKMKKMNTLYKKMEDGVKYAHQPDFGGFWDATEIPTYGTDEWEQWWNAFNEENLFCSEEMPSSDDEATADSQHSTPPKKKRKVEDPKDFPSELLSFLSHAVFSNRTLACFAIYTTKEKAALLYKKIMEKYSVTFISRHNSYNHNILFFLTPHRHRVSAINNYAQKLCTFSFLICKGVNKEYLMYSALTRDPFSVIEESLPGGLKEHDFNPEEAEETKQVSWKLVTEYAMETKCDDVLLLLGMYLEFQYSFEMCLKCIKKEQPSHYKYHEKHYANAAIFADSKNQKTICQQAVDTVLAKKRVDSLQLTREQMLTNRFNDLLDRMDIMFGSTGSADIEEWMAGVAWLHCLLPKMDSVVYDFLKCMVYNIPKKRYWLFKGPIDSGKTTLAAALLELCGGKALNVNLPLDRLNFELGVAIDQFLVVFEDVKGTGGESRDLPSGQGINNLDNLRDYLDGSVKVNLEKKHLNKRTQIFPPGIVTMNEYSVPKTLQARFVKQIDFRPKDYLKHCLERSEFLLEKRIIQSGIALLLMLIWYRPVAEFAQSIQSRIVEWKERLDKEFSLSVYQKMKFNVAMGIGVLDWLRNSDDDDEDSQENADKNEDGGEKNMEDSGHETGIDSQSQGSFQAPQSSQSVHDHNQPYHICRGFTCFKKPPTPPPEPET

The experiment concerns the target Large T antigen (Simian virus 40) (UniProt P03070). The experiment is described as follows: SV40 large T antigen inhibitors, biochemical (AID 1903). To be noted: SV40 large T antigen ATPase/helicase inhibition assay; at 20 µM; stronger effect = higher value.
Take `O=C(O)c1ccc(N(Cc2ccccc2)S(=O)(=O)c2ccccc2)cc1`: the inhibition was 1.43% (inactive) and 0.12% (inactive).
Turning to `CN(C[C@H](Cc1ccccc1)N(C[C@H](Cc1ccccc1)N(CCc1cc(C(F)(F)F)cc(C(F)(F)F)c1)N=O)N=O)N=O`, the inhibition is 0.235% (inactive).
With `COc1ccc(N2CCN(CC(=O)Nc3sccc3C#N)CC2)cc1`, the inhibition was 8.41% (inactive).
With `Cc1cc(C)cc(OCC(=O)OCC(=O)Nc2c(C)n(C)n(-c3ccccc3)c2=O)c1` the figure was 15.2% (inactive); with `O=C(CN1CCN(c2ccc(F)cc2)CC1)Nc1ccc2c(c1)OCCO2`, 8.68% (inactive).
With `O=C(CN1CCN(c2ccccc2)CC1)Nc1ccc2c(c1)OCCO2`, the inhibition is -0.06% (inactive).
On to `Cc1c(NC(=O)CN2CCN(c3ccccc3)CC2)c(=O)n(-c2ccccc2)n1C`, for which the inhibition was 3.86% (inactive).
On to `CCC(=O)c1ccc(OCC(=O)OCC(=O)Nc2c(C)n(C)n(-c3ccccc3)c2=O)cc1`, for which the inhibition is 12.3% (inactive).
For the compound `Cc1c(NC(=O)CN2CCN(c3ccc(F)cc3)CC2)c(=O)n(-c2ccccc2)n1C`, the inhibition was 6.05% (inactive).
With `N#Cc1ccsc1NC(=O)CN1CCN(c2ccccc2)CC1` the figure was 9.52% (inactive); with `CCOc1ccc(C2/C(=C(/O)c3ccc4c(c3)CC(C)O4)C(=O)C(=O)N2CCCn2ccnc2)cc1OCC` (configuration not stated), 2.21% (inactive); with `Cc1ccsc1/C=N/NC(=O)c1cccnc1`, 10.3% (inactive).
As to `COc1cccc(N/C=C/C(=O)c2ccc(OC)c(OC)c2)c1`, the inhibition was 15.6% (inactive).
In the case of `Cc1cc(NC(=O)c2ccc3c(c2)C(=O)N(C)C3=O)no1`, the inhibition is 21.4% (inactive).
With `COc1ccccc1C(=O)Nc1cccc2c1CCCC2` the figure was 3.42% (inactive); with `Cc1cc(CNC(=O)CCc2nnc(CCCc3ccccc3)o2)nn1C`, 23% (inactive); with `Cc1cccc(N(CC(=O)NCc2ccc3c(c2)OCO3)C(=O)CCC(=O)Nc2ccccn2)c1`, 3.36% (inactive).
Turning to `c1ccc(OCCOCCSc2ncccn2)cc1`, the inhibition was 3.66% (inactive).
In the case of `COc1cccc(-c2ccc3nnc(SCC(=O)N4CCOCC4)n3n2)c1`, the inhibition was 8.56% (inactive).
Consider `COc1cc(OC)c(C(=O)OCC(=O)N2CCOCC2)cc1OC`, for which the inhibition is -1.18% (inactive).
Turning to `COc1ccc(N2CCN(CC(=O)NC(=O)NC(C)(C)C)CC2)cc1`, the inhibition was 22.3% (inactive).
Regarding `COc1ccc(N2CCN(CC(=O)Nc3cc(C)on3)CC2)cc1`, the inhibition is 12.3% (inactive).
For `CC(C)(C)NC(=O)NC(=O)CN1CCN(c2ccccc2)CC1`, the inhibition is -1% (inactive).
With `CC(=O)c1ccc(N2CCN(CC(=O)Nc3cc(C)on3)CC2)cc1`, the inhibition is 11.5% (inactive).
`CCCN(CC(=O)Nc1ccc(Cl)cc1Cl)Cc1cc(=O)n2ccsc2n1`: the inhibition was -0.76% (inactive).
Turning to `COc1ccc(C(=O)NCc2nnc(SCC(=O)Nc3nnc(C)s3)o2)cc1`, the inhibition was 11.2% (inactive).
The same measure for `Cc1ccc(S(=O)(=O)NCC(=O)N(CC(=O)NC2CCCC2)c2ccc3c(c2)OCCO3)cc1`: 6.71% (inactive); for `CCOc1c(C)cnc2c1c(=O)n(Cc1c(F)cccc1Cl)c(=O)n2C`: 18.6% (inactive).
The same measure for `COc1ccc(N2Nc3n[nH]c(N)c3N2)cc1`: 34.9% (inactive); for `CCOc1ccc(N2C(N)=NC(N)=NC2(C)C)cc1`: 2.99% (inactive); for `COc1ccc(NC2=CC(c3ccc(OC)cc3)N(c3ccc(OC)cc3)C2=O)cc1` (configuration not stated): 11.9% (inactive).
For the compound `Cc1cc(NS(=O)(=O)c2cccs2)no1`, the inhibition was -2.38% (inactive).
Regarding `CC(=O)Nc1cccc(NC(=O)CSc2ncc(C(=O)Nc3ccccc3)c(=O)n2C)c1`, the inhibition was 19.6% (inactive).
Take `Fc1ccccc1COc1ccc(Br)cc1CNCC1CCCO1` (configuration not stated): the inhibition is 4.34% (inactive).
For the compound `Cc1cccc(N2C(=O)c3ccc(Br)cc3C2=O)n1`, the inhibition was 8.73% (inactive).
On to `Cc1cccc(N2C(=O)c3ccccc3C2=O)n1`, for which the inhibition is 4.5% (inactive).
The same measure for `Cc1csc(NC(=O)c2cc(=O)[nH]c3ccccc23)n1`: 5.64% (inactive); for `CN(C)S(=O)(=O)c1ccc(Cl)c(NC(=O)CN2CCNC(=O)C2)c1`: 5.76% (inactive); for `Cc1ccc(C)c(NC(=O)C(Sc2nc3ccccc3c(=O)n2CC(C)C)c2ccccc2)c1` (configuration not stated): 4.6% (inactive).
`COc1ccc(C)cc1CN1C(=O)c2ccccc2C1=O`: the inhibition was 2.66% (inactive).
For `COc1ccc(C=O)cc1CN1C(=O)c2ccccc2C1=O`, the inhibition is 0.06% (inactive).
The same measure for `COc1ccc(CN2CC(C(=O)N3CCOCC3)CC2=O)cc1` (configuration not stated): 13.7% (inactive).
Consider `Cc1c(NC(=O)c2ccc(-c3ccc([N+](=O)[O-])cc3Cl)o2)c(=O)n(-c2ccccc2)n1C`, for which the inhibition was 7.53% (inactive).
Take `N=C1/C(=C\c2ccc(SCc3ccccc3)o2)C(=O)N=C2SC=NN12`: the inhibition is -0.34% (inactive).
As to `O=C(O)CN1C(=O)/C(=C/c2ccc(SCc3ccccc3)o2)SC1=S`, the inhibition was 12.4% (inactive).
As to `CCC1=NN2C(=N)/C(=C\c3ccc(SCc4ccco4)o3)C(=O)N=C2S1`, the inhibition is 0.38% (inactive).
As to `CC1=NN2C(=N)/C(=C\c3ccc(SCc4ccccc4)o3)C(=O)N=C2S1`, the inhibition is 15.7% (inactive).
Consider `O=C1NC(=S)S/C1=C/c1ccc(OC(=O)c2ccco2)cc1`, for which the inhibition is 12% (inactive).
Take `CCS(=O)(=O)C1=NN2C(=N)/C(=C\c3ccc(SCc4ccco4)o3)C(=O)N=C2S1`: the inhibition was 59.6% (inactive).
With `Cc1ccc(-c2nnc(SC(C)C(=O)NCC3CCCO3)nc2-c2ccc(C)cc2)cc1` (configuration not stated) the figure was 7.01% (inactive); with `Cn1c(=O)n(CCOc2ccc(Cl)cc2Cl)c2ccccc21`, 24.1% (inactive); with `O=C(COC(=O)c1ccccc1Oc1ccccc1)NC1CCS(=O)(=O)C1` (configuration not stated), 2.91% (inactive).
For `COc1ccc(C2c3sc(=O)[nH]c3SCC2C(N)=O)cc1` (configuration not stated), the inhibition was 12.6% (inactive).
For the compound `CCCCOP(=O)(c1ccc(N(C)C)cc1)C(O)c1ccccc1F` (configuration not stated), the inhibition is 0.81% (inactive).
Turning to `O=C(CN(C(=O)CCC(=O)Nc1ccccn1)c1cccc(F)c1)NCc1ccc2c(c1)OCO2`, the inhibition was 5.37% (inactive).
The same measure for `CCCNC(=O)N[C@@H](CCSC)C(=O)OC`: 1.19% (inactive).
The same measure for `N#C/C(=C\c1ccccc1Cl)C(=O)NC(=O)Oc1ccccc1`: 23.3% (inactive).
The same measure for `CCCCCc1nc2c(c(=O)c3ccccc3n2C)c(=O)n1Cc1ccc(OC)cc1`: 6.54% (inactive).
On to `c1ccc(-n2cc(CN3CCCC(CN4CCCC4)C3)c(-c3ccc4c(c3)OCO4)n2)cc1` (configuration not stated), for which the inhibition was 0.36% (inactive).
As for `CC(=O)c1cccc(NC(=O)CCNC(=O)c2ccccc2Cl)c1`, the inhibition is 7.59% (inactive).
Take `O=C(N/N=C(\c1ccccc1)c1cccnc1)c1ccc(O)cc1`: the inhibition is 14.2% (inactive).
In the case of `O=C(N/N=C(\c1ccccc1)c1cccnc1)c1cccc(F)c1`, the inhibition is 8.05% (inactive).
On to `CCOC(=O)C1CCCN(C(=O)c2cn(CC)c3ccc(S(=O)(=O)N(C)C)cc3c2=O)C1` (configuration not stated), for which the inhibition is 12.6% (inactive).
With `Cc1c(Cl)cccc1NC(=O)Cn1cnc(S(=O)(=O)N2CCCC2)c1`, the inhibition was 12.7% (inactive).
With `CC(NC(=S)Nc1ccc(Cl)cc1)C(c1ccccc1)N1CCOCC1` (configuration not stated) the figure was 8.17% (inactive).
Turning to `COc1ccc2sc(C)[n+](C)c2c1`, the inhibition was 11.2% (inactive).
In the case of `CC[n+]1c(C)sc2cc(OC)ccc21`, the inhibition was 8.13% (inactive).
Consider `Cn1c(SCC(=O)Nc2ccc3c(c2)OCCO3)nnc1-c1cccnc1`, for which the inhibition is -0.17% (inactive).
Consider `COc1ccccc1N1CCN(/N=C/c2cccc(O)c2)CC1`, for which the inhibition is 7.2% (inactive).
As for `COc1ccc(/C=N/N2CCN(c3ccccc3OC)CC2)cc1OC`, the inhibition is 6.87% (inactive).
For the compound `c1ccc(C2=Nn3c(nnc3-c3ccco3)SC2)cc1`, the inhibition was 10.2% (inactive).
The same measure for `Fc1ccc(C2=Nn3c(nnc3-c3ccco3)SC2)cc1`: 9.39% (inactive); for `CN1N=C(C(=O)N2CCCC(C(=O)c3cccc(C(F)(F)F)c3)C2)CCC1=O` (configuration not stated): 2.73% (inactive).
Turning to `CCOc1ccccc1/C=N/n1c(COc2ccccc2)n[nH]c1=S`, the inhibition is 14.8% (inactive).
In the case of `O=c1/c(=C/c2ccc(O)c([N+](=O)[O-])c2)sc2nc3ccccc3n12`, the inhibition was 9.09% (inactive).
The same measure for `CCN(CC)c1ccc(/C=c2\sc3nc4ccccc4n3c2=O)c(O)c1`: 11.3% (inactive); for `O=C(O)COCC(=O)Nc1ccc(-n2cnnn2)cc1`: 3.06% (inactive); for `C/C(=N\NC(=O)Cn1nc(C)c([N+](=O)[O-])c1C)c1ccc(O)cc1`: 34.5% (inactive).
As to `C/C(=N\NC(=O)Cn1cc([N+](=O)[O-])cn1)c1ccco1`, the inhibition was -0.91% (inactive).
Regarding `C/C(=N\NC(=O)c1ccc([N+](=O)[O-])cc1)c1cccc([N+](=O)[O-])c1`, the inhibition was 6.04% (inactive).
Turning to `C/C(=N\NC(=O)c1cccc(N/N=C(\C)c2ccc([N+](=O)[O-])cc2)c1)c1ccc([N+](=O)[O-])cc1`, the inhibition is 7.03% (inactive).
The same measure for `CC1(C)C2CCC(C2)C1(C)NC(=O)CNCc1cccs1` (configuration not stated): 5.5% (inactive); for `Cc1cccc(CS(=O)(=O)Cc2ccc(C(=O)NC(C)c3ccccc3)o2)c1` (configuration not stated): 2.72% (inactive).
For the compound `Cc1onc(-c2ccccc2)c1C(=O)Nc1ccc(S(=O)(=O)N2CCCC2)cc1`, the inhibition was 4.98% (inactive).
With `N#C/C(=C\c1ccc(O)c(Br)c1)C(=O)N1CCCCC1`, the inhibition was 9.59% (inactive).
As to `COc1cc(/C=C/C(=O)CC(=O)/C=C/c2ccc(O)c(OC)c2)ccc1O`, the inhibition was 17.5% (inactive).
For `N#C/C(=C\c1cccc(O)c1)C(=O)N1CCCCC1`, the inhibition is 13.5% (inactive).
Take `COc1ccc(C=C(C(C)=O)C(C)=O)cc1OC`: the inhibition is 16.2% (inactive).
With `CC(=O)C1C(c2ccncc2)NC(=O)NC1(O)C(F)(F)F` (configuration not stated), the inhibition is 18.7% (inactive).
With `Cn1/c(=N/NC(=O)c2ccccc2Br)sc2ccccc21` the figure was 5.44% (inactive); with `CCOCCn1c(=NC(=O)CSCC(=O)Nc2cc(C)on2)sc2cc(OC)ccc21`, -3.67% (inactive); with `Cc1ccc(S(=O)(=O)N(C)CC(=O)N2CCOCC2)cc1`, 0.93% (inactive).
